Assay outcomes: PubChem, Johns Hopkins Ion Channel Center
KCNQ2 enhance = enhances the rat KCNQ2 potassium channel; 0.54% of 310,000 active; B-score at 10 µM; CHO-K1 KCNQ2, FluxOR thallium flux fluorescence; active compounds read high; O88943;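 active = fluorescence ratio B-score at least 3 SD of library B-scores, with initial fluorescence B-score within 3 of them, cut at about 5.3 in these data; same plate scores as AID 2156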;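 note: B-score of peak minus minimum over baseline fluorescence ratio after K+ and Tl+ stimulus; positive B-score means potentiation of KCNQ2 with more thallium influx and brighter signal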
Target sequence (O88943 whole entry, looked up): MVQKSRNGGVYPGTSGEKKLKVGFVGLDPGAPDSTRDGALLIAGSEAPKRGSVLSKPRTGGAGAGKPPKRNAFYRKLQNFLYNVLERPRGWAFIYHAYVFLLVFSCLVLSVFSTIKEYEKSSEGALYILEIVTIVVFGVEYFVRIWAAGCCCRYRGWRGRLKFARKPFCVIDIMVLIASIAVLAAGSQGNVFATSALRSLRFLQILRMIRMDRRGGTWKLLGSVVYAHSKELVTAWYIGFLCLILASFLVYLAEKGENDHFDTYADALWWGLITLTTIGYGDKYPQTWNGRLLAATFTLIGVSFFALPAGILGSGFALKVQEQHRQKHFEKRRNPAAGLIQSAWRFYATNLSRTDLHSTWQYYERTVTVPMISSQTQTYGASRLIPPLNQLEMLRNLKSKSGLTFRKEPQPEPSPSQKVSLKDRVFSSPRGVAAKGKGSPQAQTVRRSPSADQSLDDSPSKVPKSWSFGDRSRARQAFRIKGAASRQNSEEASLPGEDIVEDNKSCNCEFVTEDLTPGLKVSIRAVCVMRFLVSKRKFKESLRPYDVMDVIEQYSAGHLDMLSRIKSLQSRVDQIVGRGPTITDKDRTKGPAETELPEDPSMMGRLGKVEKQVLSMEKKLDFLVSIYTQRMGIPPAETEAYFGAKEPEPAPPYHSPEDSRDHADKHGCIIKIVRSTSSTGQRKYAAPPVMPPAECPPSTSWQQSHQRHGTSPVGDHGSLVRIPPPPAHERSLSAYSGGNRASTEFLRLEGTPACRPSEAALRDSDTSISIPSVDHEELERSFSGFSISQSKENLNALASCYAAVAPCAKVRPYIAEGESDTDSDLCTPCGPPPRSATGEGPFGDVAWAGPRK
KCNQ2 inh = inhibitors of rat KCNQ2 potassium channel. AID 2156. CHO-K1 KCNQ2, FluxOR thallium flux, 20 min; active compounds read low. O88943. 1.1% of 310,000 active. B-score at 10 µM;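 active = fluorescence ratio B-score at most minus 3 library SDs, with starting brightness B-score within 2 library SDs, cut at about -5.5 in these data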
Of the large screens only hits and unclear results are named; the others gave an inactive call. The list is not random: actives were taken first. Their share in the collection is about 1.6%.

O=C(Nc1csc(Cc2c(Cl)cccc2Cl)n1)NN1CCOCC1	KCNQ2 enhance 6.1
O=C(NCCOC12CC3CC(CC(C3)C1)C2)c1cccc(Br)c1	KCNQ2 inh -7.21
Cc1cccc(OCC(=O)NC(=S)Nc2ccccc2N2CCOCC2)c1C	none (no result: KCNQ2 enhance)
CC(C)C1=NN(C(=O)c2ccccc2)C(O)(C(C)(C)C)C1 (stereo not drawn)	KCNQ2 enhance 7.1
O=C(COc1ccccc1)NCc1ccccc1	none
CCC1(c2ccc(Cl)cc2)NC(=S)N(c2ccccc2)N1 (stereo not drawn)	KCNQ2 enhance 11.1
CC(=O)Nc1ccc(CC(=O)NCCC(c2ccccc2)c2ccccc2)cc1	none
COc1ccc(NC(=O)Nc2cccc(C(F)(F)F)c2)cn1	none (no result: KCNQ2 enhance)
Cc1ccc(-c2cc(C(F)F)n3ncc(C(=O)N4CCN(c5cccc(C)c5C)CC4)c3n2)cc1	KCNQ2 inh -6.42
O=C(N/N=C/c1cc(Br)ccc1O)c1ccccc1Cl	KCNQ2 enhance 9.1
CN(C)[C@@H]1CCC[C@@H]1OC(=O)C(c1ccccc1)c1ccccc1	none (no result: KCNQ2 enhance)
Cc1ccc2oc(C(=O)N3CCN(c4cccc(C)n4)CC3)c(C)c2c1	KCNQ2 inh -8.08
O=C1CC(C(=O)N2CCN(S(=O)(=O)c3cccc(F)c3)CC2)CN1Cc1ccccc1Cl (stereo not drawn)	none (no result: KCNQ2 enhance)
OC(CNCc1ccccc1)(c1ccccc1)c1ccccc1	none (no result: KCNQ2 enhance)
OCCN(Cc1ccccc1)c1ncnc2sccc12	none (no result: KCNQ2 enhance)
O=C(CSc1n[nH]c(-c2ccncc2)n1)Nc1ccccc1C(F)(F)F	none
O=C(NC(=S)N(CCc1ccccc1)CCc1ccccc1)c1ccco1	KCNQ2 enhance 16
COc1cccc(NC(=O)c2cc(-c3ccc(OC)cc3OC)nc3ccccc23)c1	KCNQ2 inh -6.4
C=CCC1(C#N)C(SC)=NC2=C(C(=O)CC(C)(C)C2)C1c1ccc(Br)cc1 (stereo not drawn)	KCNQ2 inh -6.6
Cc1ccccc1N1CCN(c2ncnc3c2cnn3Cc2ccc(Cl)cc2)CC1	KCNQ2 inh -5.7
Cc1cc(C)n(CCN(C)C(=O)C2CCC(=O)N(CCc3cccc(F)c3)C2)n1 (stereo not drawn)	none (no result: KCNQ2 enhance)
S=C(Cc1ccccc1)NCCc1ccccc1	none (no result: KCNQ2 enhance)
CCc1ccc(-c2cc(C(=O)NCc3ccccn3)c3ccccc3n2)cc1	none (no result: KCNQ2 enhance)
COC(=O)NNC(=O)c1ccc(C(C)(C)C)cc1	none (no result: KCNQ2 enhance)
O=C(NCCN1CCOCC1)C1CC(=O)N(c2ccc(F)cc2)C1 (stereo not drawn)	none
Cn1c2ccccc2c(=O)c2cc(C#CC3(O)CCCCC3)ccc21	none
COC(=O)C1CCCN1C(=O)COc1ccc(Br)cc1Cl (stereo not drawn)	KCNQ2 enhance 6.6
COc1ccc(OC)c(NC(=O)C(=O)NNC(=O)c2cccs2)c1	none
Cc1c(Cl)cccc1NC(=O)CN1CCC(C(O)(c2ccccc2)c2ccccc2)CC1	KCNQ2 inh -6.25
Cc1cc2c(c(=O)o1)C(c1ccc([N+](=O)[O-])o1)C(C#N)=C(N)O2 (stereo not drawn)	KCNQ2 enhance 7.7
COc1ccc(-c2cc(C(F)(F)F)n3nc(C(=O)NCc4ccco4)cc3n2)cc1OC	KCNQ2 inh -5.6
COc1ccc(C(=O)NCc2nnc(SCC(=O)Nc3cc(C)on3)o2)cc1OC	none (no result: KCNQ2 enhance)
c1ccc(-c2nc3ccccc3[nH]2)cc1	none
O=C(c1cccc(Cl)c1)N1CCC(c2nc3ccccc3[nH]2)CC1	none
CSCCC(NC(=O)c1ccccc1Cl)C(=O)NC1CCN(Cc2ccccc2)CC1 (stereo not drawn)	none (no result: KCNQ2 enhance)
COCCCNC(=S)N(CCO)Cc1cc2cc3c(cc2[nH]c1=O)OCO3	none
Cc1cc(C)nc(OC(C(=O)O)C(OCc2ccccc2)(c2ccccc2)c2ccccc2)n1 (stereo not drawn)	none
O=C(c1ccc(CS(=O)c2cccc(Cl)c2)o1)N1CCCCCC1 (stereo not drawn)	none (no result: KCNQ2 enhance)
C=CCn1cc(CN2CCC(C(=O)Nc3cccc(-c4cccc(Cl)c4)c3)CC2)c(C)n1	none (no result: KCNQ2 enhance)
Cc1ccc2nc(C)c3c(c2c1)OC(C(C)(Cl)Br)C3 (stereo not drawn)	KCNQ2 inh -5.7
CN(Cc1ccccc1)C(=O)c1cc2ccccc2o1	none (no result: KCNQ2 enhance)
O=C(NC1CCCC1)c1cc2nc(-c3ccccc3)cc(-c3ccccc3)n2n1	none (no result: KCNQ2 enhance)
Cc1ccc(C)c(N2CCN(C(=O)CCCOc3cc(=O)n(C)c4ccccc34)CC2)c1	KCNQ2 inh -6.4
Cc1cc2c(s1)CCCCC(=O)N2	none
CC1(c2ccccc2)CC(C)(C)N2C(=O)Cc3cccc1c32 (stereo not drawn)	KCNQ2 inh -7.7
Cn1nc(C(F)(F)F)c2cc(NC(=O)OCc3ccc(F)cc3)sc21	none
Cc1ccc(N(Cc2ccco2)C(=O)c2ccc(N3CCCCC3)c([N+](=O)[O-])c2)cc1	KCNQ2 inh -7.1
Cc1ccc(/C=N/N2C(=S)SC(C)(C)C2N(O)C(=O)Nc2ccc([N+](=O)[O-])cc2)cc1 (stereo not drawn)	none (no result: KCNQ2 enhance)
CCCCNc1nc(Nc2ccc(C)c(Cl)c2)c2cnn(C)c2n1	none
Cc1ccccc1CC(=O)N1CCCC1	none (no result: KCNQ2 enhance)
COc1ccccc1N(Cc1ccccc1)S(=O)(=O)c1cccc(C(=O)Nc2ccc(C)cn2)c1	KCNQ2 inh -7.1
Cc1cccc(OCC(=O)Nc2ccccc2N2CCCCC2)c1	none (no result: KCNQ2 enhance)
O=C(CCc1nnc(-c2ccsc2)o1)N1CCc2c(Cl)cccc2C1	none (no result: KCNQ2 enhance)
CCc1nn(CC(=O)NCCCN2CCOCC2)c(=O)c2cc3cc(F)ccc3n12	none
COc1cc(/C=N/NC(=O)C(N)=O)ccc1OCC(=O)N1C(C)CCCC1C (stereo not drawn)	none (no result: KCNQ2 enhance)
CN(C)c1nc(NCc2ccccc2)nc(N/N=C/c2ccccc2F)n1	none (no result: KCNQ2 enhance)
CCCOc1ccc(C(=O)NNC(=S)NC(C)=O)cc1	none
CC1(C)CC(=O)C(N=Nc2ccc(-c3ccccc3)cc2)=C(O)C1	none (no result: KCNQ2 enhance)
CCC(C)NC(=O)Cc1c(C)c2cc3c(cc2oc1=O)OC(C)(C)CC3 (stereo not drawn)	none
CC(CCc1ccccc1)NC(=O)CNC(=O)c1cccs1 (stereo not drawn)	none
Cc1ccc(Nc2nc(N)nc(CN3CCN(c4ccccc4)CC3)n2)cc1Cl	none (no result: KCNQ2 enhance)
COc1ccccc1C(=O)NC(CCSC)C(=O)OC(C)C(N)=O (stereo not drawn)	none
COc1cccc(-c2nn(-c3ccccc3)cc2C(=O)n2nnc3ccccc32)c1	KCNQ2 inh -6.4
O=c1cc(CO)[nH]cc1OCc1ccccc1	none
CCCC(=O)N(c1ccc(OCC)cc1)S(=O)(=O)c1ccc2c3c(cccc13)C(=O)N2C	none
Clc1ccc(-c2nnc(-c3ccccc3)c(-c3ccccc3)n2)cc1	KCNQ2 inh -6.2
CC1=C(C(=O)OC2CCCCCC2)C(c2ccc(C)o2)C2=C(CCCC2=O)N1 (stereo not drawn)	none
CC(CCc1ccccc1)NC(=O)CCC1CCCC1 (stereo not drawn)	none
CCn1nc(C)c(CNC(=O)CCc2nnc(Cc3c[nH]c4ccccc34)o2)c1C	none
Cc1ccc(C(C)C)c(OCC(=O)NC(=S)Nc2ccccc2N2CCOCC2)c1	KCNQ2 inh -6.5
C=CCn1c(O)c(N=NC(=S)Nc2ccc(OC)cc2)c2ccccc21	none
CCOc1cc(CNc2ccc3c(c2)CCC3)ccc1OC	none
CCCCOC(=O)Cn1c(=O)c2c(nc(Br)n2Cc2ccccc2)n(C)c1=O	KCNQ2 inh -7.5
CCOC(=O)c1nnn(-c2nonc2N)c1CSc1ccccc1	none
COc1ccc(C(=O)Nn2c(SCC(=O)c3ccccc3)nc3ccccc3c2=O)cc1	none (no result: KCNQ2 enhance)
CC1CC(C)CN(C(=O)c2cc(-c3ccccn3)nc3ccccc23)C1 (stereo not drawn)	none (no result: KCNQ2 enhance)
O=[N+]([O-])c1ccccc1Nc1nc(-c2cccnc2)cs1	none
